Reference: PubChem BioAssay AID588676 (Johns Hopkins Ion Channel Center, 2011)
Among all 310,000 compounds or so, about 3,900 (1.3%) were called active.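 How the source made its calls: active means calcium-response B-score plate-corrected more than 3 library SD below zero, starting fluorescence within 5 deviations, no agonist response on first addition; inactive means the rest.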 What follows is part of a selection rich in actives, with near analogues and random picks from the rest.

These compounds were tested against Mas-related G-protein coupled receptor member X1 (Homo sapiens) (UniProt Q96LB2) (assay: blockade of BAM8-22-evoked MrgX1 calcium response – HEK293 cells, Fluo-4 calcium flux, primary screen (AID 588676;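 on B-score: peak minus trough fluorescence over baseline after final BAM8-22 challenge near maximal dose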)). Conditions: Fluo-4, BAM8-22 antagonism, at 10 µM; active compounds read low.
Sequence of Mas-related G-protein coupled receptor member X1 (Homo sapiens) (Q96LB2 whole entry, looked up): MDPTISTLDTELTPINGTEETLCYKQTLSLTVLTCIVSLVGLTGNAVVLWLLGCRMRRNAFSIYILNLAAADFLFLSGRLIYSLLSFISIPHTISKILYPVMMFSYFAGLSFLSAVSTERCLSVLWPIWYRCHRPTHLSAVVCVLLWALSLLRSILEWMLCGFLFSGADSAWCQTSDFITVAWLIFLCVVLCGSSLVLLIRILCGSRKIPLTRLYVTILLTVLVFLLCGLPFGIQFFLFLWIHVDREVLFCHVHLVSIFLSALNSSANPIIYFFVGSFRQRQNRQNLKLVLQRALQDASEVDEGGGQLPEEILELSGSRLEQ
For `COc1ccc(C2/C(=C(/O)c3ccc4c(c3)CC(C)O4)C(=O)C(=O)N2Cc2ccncc2)cc1` (configuration not stated), the B-score was “inactive”.
In the case of `O=S(=O)(NC1CCCCC1N1CCCCC1)c1ccc(Cl)cc1` (configuration not stated), the B-score is reported as “inactive”.
With `Clc1ccc(CN2CCN(/N=C/c3cccnc3)CC2)cc1` the B-score was “inactive”.
In the case of `C#CCOCCOCCOCCNc1nc(N2CCN(C(=O)C(Cc3ccc(O)cc3)n3cc(C(N)CC(C)C)nn3)CC2)nc(N2CCN(C(=O)C(Cc3ccc(O)cc3)n3cc(C(N)C(C)CC)nn3)CC2)n1` (configuration not stated), the B-score is reported as “inactive”.
For `CCc1ccc2c(c1)C1(NN=C(c3ccccc3)S1)C(=O)N2` (configuration not stated), the B-score was “inactive”.
For `O=C(NC(Nc1nc2ccc([N+](=O)[O-])cc2s1)(C(F)(F)F)C(F)(F)F)c1ccccc1`, the B-score was -6.28 (active).
For `O=C(CSc1nc2nccnc2c(=O)n1Cc1cccs1)Nc1ccccc1F`, the B-score was “inactive”.
`O=C(Cn1cc(C(=O)C2CC2)c2ccccc21)Nc1ccccc1Cl` was tested, and the B-score was “inactive”.
For `O=C(CCN1C(=O)[C@H]2CC=CC[C@H]2C1=O)NCc1nc(-c2ccccc2)no1`, the B-score was “inactive”.
In the case of `CS(=O)(=O)Nc1ccccc1N=C(c1ccccc1)c1ccccc1`, the B-score is reported as “inactive”.
For `CCSc1nsc(NC(=O)Nc2ccccc2OC)n1`, the B-score was “inactive”.
`CCOc1ccccc1C1CC(c2ccccc2)Nc2nc(N)nn21` (configuration not stated) was tested, and the B-score was “inactive”.
With `CCOc1ccccc1NC(=O)COc1ccc(S(=O)(=O)N2CCCC2)cc1` the B-score was “inactive”.
`CC1(C)CC(=O)CC2(C1)NCC(c1ccccc1Cl)c1c2[nH]c2ccccc12` (configuration not stated) was tested, and the B-score was “inactive”.
With `Nc1cc(OC(=O)c2ccccc2Br)nn1S(=O)(=O)c1ccccc1` the B-score was “inactive”.
For `Cc1cc(C)cc(NC(=O)C2CCN(c3nc(C)cc(C)n3)CC2)c1`, the B-score was “inactive”.
`O=S(=O)(c1ccc(F)cc1)N1CCN(C(=S)NC2CCCC2)CC1` was tested, and the B-score was “inactive”.
In the case of `O=C(Cc1c(F)cccc1Cl)Nc1ccc(-n2cnnn2)cc1`, the B-score is reported as “inactive”.
In the case of `Cn1nccc1C(=O)NC1CCCc2c1cnn2-c1ccccc1F` (configuration not stated), the B-score is reported as “inactive”.
`Cc1ccc2cc(/C=N/NC(=O)[C@@H]3CCCN3)c(Cl)nc2c1` was tested, and the B-score was “inactive”.
In the case of `Cc1ccc2cc3cc(C(=O)N4CCCCCC4)oc3nc2c1`, the B-score is reported as “inactive”.
With `COc1ccc(C2(O)C(=O)Nc3ccccc32)cc1` (configuration not stated) the B-score was “inactive”.
For `COc1cccc(CNC(=O)CN(C)S(=O)(=O)c2ccc3c(c2)c(=O)n(C)c(=O)n3C)c1`, the B-score was “inactive”.
With `O=C(CN1CCN(c2ccccn2)CC1)NCc1cccs1` the B-score was “inactive”.
With `COc1cccc2sc(N(CCCN(C)C)C(=O)CCS(=O)(=O)c3ccccc3)nc12` the B-score was “inactive”.
`CCOC(=O)CNC(=O)CSc1nc2cccnc2n1CC` was tested, and the B-score was -8.3 (active).
For `CCCC(=O)N1CCC(CCC(=O)NC2CC2)CC1`, the B-score was “inactive”.
For `CCN1CC=C2C(C#N)=C(N)C(C#N)(C#N)[C@H](c3ccoc3)[C@H]2C1`, the B-score was “inactive”.
`CSCC[C@H](NC(=O)N1CCn2c1nc1ccccc12)C(=O)NCc1ccc2c(c1)OCO2` was tested, and the B-score was “inactive”.
`COc1ccccc1N(CC(=O)NC1CCCC1)C(=O)C1(C)CC(=O)N=C2C=CC(C)=CN21` (configuration not stated) was tested, and the B-score was “inactive”.
In the case of `CN(C)c1cccc(C(=O)N2CCC(n3nccc3NC(=O)C3CCOC3)CC2)c1` (configuration not stated), the B-score is reported as “inactive”.
In the case of `O=C(CSc1nnc2n1CCCN2)c1ccccc1`, the B-score is reported as “inactive”.
`O=C(NNC(=O)c1csc(-c2cccnc2)n1)Nc1ccc(Cl)cc1` was tested, and the B-score was “inactive”.
`CCc1cc(=O)oc2cc(C)cc(OC(C)C(=O)O)c12` (configuration not stated) was tested, and the B-score was “inactive”.
`CCOC(=O)C1C(=O)NC(N2CCN(c3ccccc3)CC2)=NC1c1ccco1` (configuration not stated) was tested, and the B-score was “inactive”.
In the case of `N#CC1=C(N)Oc2c(sc3ccccc23)C1c1ccco1` (configuration not stated), the B-score is reported as -4.64 (active).
In the case of `CCOC(=O)c1c(NC(=O)CCl)sc(C(=O)N(CC)CC)c1C`, the B-score is reported as “inactive”.
`O=[N+]([O-])c1ccc2c(c1)C(N1CCOCC1)/C(=C/C1(O)CCCCC1)O2` (configuration not stated) was tested, and the B-score was “inactive”.
With `CCOc1ccc(C(=O)NC2CCN(S(=O)(=O)CC)CC2)cc1` the B-score was -5.83 (active).
For `Cc1nc(CNS(=O)(=O)c2ccc(Oc3ccccc3)cc2)cs1`, the B-score was “inactive”.
In the case of `O=C(C1=C[C@H](C2CC2)C[C@H](OCc2ccc(CO)cc2)O1)N1CCN(Cc2ccccc2)CC1`, the B-score is reported as “inactive”.
For `CCOC(=O)Cc1csc(NC(=O)COc2ccc3c(C)cc(=O)oc3c2)n1`, the B-score was “inactive”.
`CCCCCc1nnc(NC(=O)c2ccc(=O)n(C)n2)s1` was tested, and the B-score was “inactive”.
With `Cc1ccc2cc(CN(c3ccc(C)c(C)c3)S(C)(=O)=O)c(=O)[nH]c2c1` the B-score was “inactive”.
For `Cc1ccc(Cl)c(OCC(=O)N(C)CC(=O)Nc2ccc(N3CCOCC3)cc2)c1`, the B-score was “inactive”.
In the case of `COc1ccc(S(=O)(=O)N2CCOCC2)c(C)c1C`, the B-score is reported as -6.44 (active).
With `COc1ccc(C)cc1NC(=O)CN(C)S(=O)(=O)c1ccc2c(c1)n(C)c(=O)c(=O)n2C` the B-score was “inactive”.
With `CCOc1cc(-c2conc2N)cc(OCC)c1OCC` the B-score was -6.9 (active).
In the case of `Cc1cccc(OCC(=O)NC(=S)Nc2ccccc2N2CCOCC2)c1`, the B-score is reported as “inactive”.
For `COc1ccc(CCNC(=O)C2CCCN(Cc3nc(-c4cccc(Cl)c4)oc3C)C2)cc1OC` (configuration not stated), the B-score was “inactive”.
In the case of `CCCCc1nc2cc(C(=O)N3CCCCC3CCO)ccc2o1` (configuration not stated), the B-score is reported as “inactive”.
With `COCCn1c(C)cc(C(=O)COC(=O)/C=C/c2cccc(OC)c2)c1C` the B-score was “inactive”.
For `O=C(Nc1cc(S(=O)(=O)N2CCOCC2)ccc1Cl)c1cc(=O)c2ccccc2o1`, the B-score was “inactive”.
With `C(=N\n1cnnc1)/c1cccnc1` the B-score was -4.63 (active).
In the case of `CCOc1ccc(NC(=S)N2CCC(NC(=O)c3ccccc3)CC2)cc1`, the B-score is reported as “inactive”.
With `O=C(O)c1ccc(N/N=C/c2ccc3ncccc3c2)cc1` the B-score was “inactive”.
For `COc1ccccc1OCCC(=O)OCC(=O)NCc1ccccc1`, the B-score was “inactive”.
For `Cc1cc(-c2ccc(S(=O)(=O)N3CCN(c4cccc(C(F)(F)F)c4)CC3)s2)on1`, the B-score was “inactive”.
For `O=C(NC(=S)N1CCc2ccccc21)c1ccco1`, the B-score was “inactive”.
`COc1cccc(CNC(=O)C2CCN(S(=O)(=O)c3cccc4cccnc34)CC2)c1` was tested, and the B-score was -4.66 (active).
With `O=C(Cc1nc2ccccc2[nH]c1=O)c1ccc(Cl)cc1` the B-score was -5.73 (active).
`Cc1c(Cl)cccc1NC(=O)NCCCN1CCCC1=O` was tested, and the B-score was “inactive”.
For `O=C(COC(=O)Cn1cnc2ccccc21)Nc1cccc2c1C(=O)c1ccccc1C2=O`, the B-score was “inactive”.
With `CNc1nc2c(C)cccn2c(=O)c1C=Nc1ccc(OC)cc1` the B-score was “inactive”.
In the case of `O=C(c1ccccc1)N1CCN(c2ccc([N+](=O)[O-])c(NCc3ccco3)c2)CC1`, the B-score is reported as “inactive”.
`Cc1cc(Br)ccc1NC(=O)c1cnc(N2CCN(c3ccccn3)CC2)c2ccccc12` was tested, and the B-score was -5.72 (active).
For `Cc1ccc(C(=O)COC(=O)CCN2C(=O)C3C4CC(C(Br)C4Br)C3C2=O)cc1` (configuration not stated), the B-score was -9.31 (active).
In the case of `O=C(NC(C(=O)NCCN1CCOCC1)C12CC3CC(CC(C3)C1)C2)C1CCCCC1` (configuration not stated), the B-score is reported as “inactive”.
With `Clc1ccc(-c2nc3ccccn3c2CN2CCSCC2)cc1` the B-score was -5.66 (active).
With `COCCC(=O)Nc1ccc2c(c1)CN(C(=O)CCOC)CC2` the B-score was “inactive”.
In the case of `O=C(CN1CCN(c2ccccn2)CC1)Nc1ccc(Br)cc1`, the B-score is reported as “inactive”.
In the case of `Cc1ccc(S(=O)(=O)N2CCN(C(=O)c3ccccc3-c3nc4ccccc4s3)CC2)c(C)c1`, the B-score is reported as -4.66 (active).
`CCOC(=O)C1C(=O)C=C(c2ccc(OC)cc2)CC1c1ccco1` (configuration not stated) was tested, and the B-score was -5.76 (active).
`COc1ccc(NC(=S)Nc2ccc(S(N)(=O)=O)cc2)c(C)c1` was tested, and the B-score was “inactive”.
With `COc1ccc2c(c1)C(=O)Nc1cc(Cl)ccc1N2` the B-score was “inactive”.
In the case of `Cc1cc(=O)n2c3c(cccc13)CCC2`, the B-score is reported as “inactive”.
In the case of `CCOC(=O)Cc1csc(SCc2cc(=O)oc3cc(O)ccc23)n1`, the B-score is reported as -5.51 (active).
For `O=C(Nc1ncccc1O)c1ccc(S(=O)(=O)N2CCCC2)cc1`, the B-score was “inactive”.
In the case of `O=C(/C(=C/c1cccc(Cl)c1)c1nc2ccccc2[nH]1)c1ccccc1`, the B-score is reported as “inactive”.
`CCOC(=O)C1C(c2ccc(Cl)cc2)NC(=S)NC1(O)C(F)(F)F` (configuration not stated) was tested, and the B-score was “inactive”.
In the case of `C=CCn1c(=NC(=O)c2cccs2)sc2cc(NC(C)=O)ccc21`, the B-score is reported as “inactive”.
With `C/C(=N/O)c1ccc(N2C(=O)C3C4C=CC(C3C2=O)C2C3C(=O)N(c5ccc(/C(C)=N/O)cc5)C(=O)C3C42)cc1` (configuration not stated) the B-score was “inactive”.
`CN(C)C(CNC(=O)Cc1ccc([N+](=O)[O-])cc1)c1ccccc1` (configuration not stated) was tested, and the B-score was “inactive”.
In the case of `Cc1occc1C(=O)NC1CCCN(Cc2ccc(CC(C)C)cc2)C1` (configuration not stated), the B-score is reported as “inactive”.
`CCOC(=O)c1sc(NC(=O)COc2ncnc3ccccc23)c(C(=O)OCC)c1C` was tested, and the B-score was “inactive”.
`FC(F)(F)c1nc2ccccc2nc1N/N=C/c1ccc(Cl)cc1` was tested, and the B-score was “inactive”.
For `O=C(Cc1ccccc1)Nc1ccc(NC(=O)c2cccnc2)cc1`, the B-score was “inactive”.
`O=C(O)c1ccc2c(c1)C(=O)N(c1ccc(/C=C/C(=O)c3ccccc3)cc1)C2=O` was tested, and the B-score was -6.62 (active).
`CC(=O)c1cc(-c2ccccc2)n(CC(=O)NC2CCCCC2)c1C` was tested, and the B-score was “inactive”.
In the case of `Cc1ccc2cc(/C=N/Nc3ccc(C(=O)O)cc3)c(Cl)nc2c1`, the B-score is reported as -14.6 (active).
In the case of `O=C(NC1CCCC1)C(c1ccc(Cl)cc1)N(C(=O)c1csnn1)C1CC1` (configuration not stated), the B-score is reported as “inactive”.
For `O=C(NN1C(=O)C2CCCCC2C1=O)c1ccco1` (configuration not stated), the B-score was “inactive”.
In the case of `NC(=O)C1(C(N)=O)OC1c1ccc(Cl)cc1Cl` (configuration not stated), the B-score is reported as “inactive”.
In the case of `CNC(=S)N1CCN(c2ccccn2)CC1`, the B-score is reported as “inactive”.
With `CCOC(=O)c1c(NC(=O)CCC(=O)NCc2ccco2)sc2c1CCCC2` the B-score was “inactive”.
In the case of `Cn1cccc1C(=O)NNC(=O)COc1ccc(Br)cc1`, the B-score is reported as -5.34 (active).
With `Cc1cccc(NC(=O)COc2ccc(Br)cc2C)n1` the B-score was “inactive”.
